Laboratory results: PubChem BioAssay (NCATS)
Results filed as inconclusive are left out. Active and inactive are the calls of the source. Unless noted, calls come from the whole dose curve; as a rule, active = well fitted curve in the direction sought with a large enough effect; inconclusive = small, poorly fitted or top-dose-only effect, or another doubt; inactive = no such curve, though single readings can be large; an effect the other way counts as inactive or inconclusive.

Assays:
[1] = AP1 Signaling Pathway (AID 357; active = well fitted curve in either direction with a large enough effect, not every such curve was filed as active; note: % is set by controls: 0 for no effect and ±100 for the full control effect); settings: ME-180 AP-1-bla reporter, EGF-induced, beta-lactamase ratio, 5 h; at 7.69 µM (top of the series) unless noted
How it was run: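 Titration-series screen for positive or negative modulators of EC50 EGF-induced signaling in ME-180 cells carrying an AP-1-driven beta-lactamase reporter. After 5 hours at 37 degrees Celsius, CCF4 460nm/530nm emission ratio gave %Activity; AC50 values derived.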

[2] = molecular target: Cytochrome P450 1A2 (Homo sapiens) (UniProt P05177); assay: p450-cyp1a2 (AID 410; calls by dose curve; note: potency is the fitted concentration of half-maximal effect)
Cytochrome P450 1A2 (Homo sapiens), sequence (P05177 whole entry, looked up): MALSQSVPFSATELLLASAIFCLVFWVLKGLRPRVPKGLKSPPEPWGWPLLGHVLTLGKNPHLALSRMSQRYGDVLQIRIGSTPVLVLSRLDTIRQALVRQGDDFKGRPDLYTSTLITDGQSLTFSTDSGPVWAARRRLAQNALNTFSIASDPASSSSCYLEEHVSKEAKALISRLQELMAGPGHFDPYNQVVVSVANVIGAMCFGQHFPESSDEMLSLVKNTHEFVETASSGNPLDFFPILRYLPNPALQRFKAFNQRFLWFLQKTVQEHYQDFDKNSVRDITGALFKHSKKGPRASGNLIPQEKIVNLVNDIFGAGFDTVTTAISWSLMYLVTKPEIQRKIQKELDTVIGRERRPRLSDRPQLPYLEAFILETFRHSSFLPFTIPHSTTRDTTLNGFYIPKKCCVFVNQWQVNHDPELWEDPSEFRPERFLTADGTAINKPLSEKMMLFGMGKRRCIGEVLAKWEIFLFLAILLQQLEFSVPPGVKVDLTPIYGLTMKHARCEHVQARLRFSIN
How it was run: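 O-Demethylation of luciferin 6' methyl ether by human CYP1A2 is monitored as luciferase luminescence. Substrate sits at Km (100uM); enzyme is 20nM. Values are scaled to 57 uM furafylline as maximal inhibition.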

[3] = NFAT Signaling Pathway (AID 444; active = well fitted curve in either direction with a large enough effect, not every such curve was filed as active;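 note: carbachol stimulus at about its EC50 of 1 µM final; % is set by controls: 0 for no effect and ±100 for the full control effect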); settings: Jurkat NFAT-bla M1, carbachol, beta-lactamase ratio, 5 h; at 7.69 µM (top of the series) unless noted
How it was run: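 Read-out: CCF4 FRET ratio (460 nm/530 nm) after 1 h RT dye loading, used for %activity and AC50 from titration series. Cells: Jurkat NFAT-β-lactamase/M1 line, treated with compound plus 1 uM carbachol for 5 h, 37 °C.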

[4] = Stat Signaling Pathway (AID 446; active = well fitted curve in either direction with a large enough effect, not every such curve was filed as active;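 note: ME-180 cervical cancer cells given 40 pM IL-6 alongside compound; SIE-controlled beta-lactamase reporter measured as 460/530 nm FRET emission ratio; % is set by controls: 0 for no effect and ±100 for the full control effect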); settings: ME-180 (cervical carcinoma) SIE beta-lactamase reporter, IL-6 stimulated, 5 h; at 7.69 µM (top of the series) unless noted
How it was run: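 Emission at 460 and 530 nm (excitation 405 nm) reports SIE-controlled beta-lactamase in ME-180 cells. Cells received compound with 40 pM IL-6 for 5 hrs at 37 C; data scaled between 300 pM IL-6 and 125 nM JAK-inhibitor controls.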

[5] = molecular target: Glucocorticoid receptor (Homo sapiens) (UniProt P04150); assay: GR-GFP Redistribution (AID 450;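 active = compounds whose dose series gives a full or clear partial fitted curve of increased nuclear translocation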; note: potency is the fitted concentration of half-maximal effect); settings: U2OS GR-GFP nuclear translocation, laser cytometry, 2 h
Glucocorticoid receptor (Homo sapiens), sequence (P04150 whole entry, looked up, the tested form may be a part): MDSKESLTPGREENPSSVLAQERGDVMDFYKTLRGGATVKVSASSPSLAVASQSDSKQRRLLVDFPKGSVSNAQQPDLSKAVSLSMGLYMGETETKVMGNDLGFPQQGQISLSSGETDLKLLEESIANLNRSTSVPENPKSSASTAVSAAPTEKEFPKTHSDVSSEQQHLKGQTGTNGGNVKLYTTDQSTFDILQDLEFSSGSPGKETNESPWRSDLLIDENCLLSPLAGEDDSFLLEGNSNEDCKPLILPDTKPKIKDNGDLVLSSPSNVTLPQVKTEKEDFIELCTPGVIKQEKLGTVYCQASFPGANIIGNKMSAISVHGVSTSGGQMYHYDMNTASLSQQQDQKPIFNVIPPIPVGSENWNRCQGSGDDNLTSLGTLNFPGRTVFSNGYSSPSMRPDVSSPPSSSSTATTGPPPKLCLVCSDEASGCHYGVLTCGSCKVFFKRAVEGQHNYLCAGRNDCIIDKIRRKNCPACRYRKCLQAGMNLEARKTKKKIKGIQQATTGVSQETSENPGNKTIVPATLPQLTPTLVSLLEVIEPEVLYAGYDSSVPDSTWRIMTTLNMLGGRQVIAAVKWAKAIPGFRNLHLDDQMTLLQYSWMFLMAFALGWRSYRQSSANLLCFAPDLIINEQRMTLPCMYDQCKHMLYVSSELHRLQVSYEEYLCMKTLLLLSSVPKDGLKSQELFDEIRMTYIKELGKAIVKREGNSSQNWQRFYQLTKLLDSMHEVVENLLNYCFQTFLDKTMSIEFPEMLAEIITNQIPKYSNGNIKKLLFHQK

[6] = molecular target: Glucocorticoid receptor (Homo sapiens) (UniProt P04150); assay: GR-EFC Redistribution (AID 451; calls by dose curve; note: potency is the fitted concentration of half-maximal effect); settings: CHO-K1 GR-EFC translocation, beta-gal luminescence, 2 h
How it was run: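 Translocation of GR-ED fusion to nuclear EA restores b-gal, read by luminescence after 1 h room-temperature detection. Engineered CHO-K1 biosensor cells, 1,000/well, exposed 2 h at 37 C to titrations up to 46 uM final.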

[7] = molecular target: 3',5'-cyclic-AMP phosphodiesterase 4B (Homo sapiens) (UniProt Q07343); assay: qHTS Assay for Inhibitors of PDE-IV (AID 607; active = well fitted activation curve with a large enough effect in the main read-out, with a control signal flat, not every such curve was filed as active; note: potency is the fitted concentration of half-maximal effect)
3',5'-cyclic-AMP phosphodiesterase 4B (Homo sapiens), sequence (Q07343 whole entry, looked up): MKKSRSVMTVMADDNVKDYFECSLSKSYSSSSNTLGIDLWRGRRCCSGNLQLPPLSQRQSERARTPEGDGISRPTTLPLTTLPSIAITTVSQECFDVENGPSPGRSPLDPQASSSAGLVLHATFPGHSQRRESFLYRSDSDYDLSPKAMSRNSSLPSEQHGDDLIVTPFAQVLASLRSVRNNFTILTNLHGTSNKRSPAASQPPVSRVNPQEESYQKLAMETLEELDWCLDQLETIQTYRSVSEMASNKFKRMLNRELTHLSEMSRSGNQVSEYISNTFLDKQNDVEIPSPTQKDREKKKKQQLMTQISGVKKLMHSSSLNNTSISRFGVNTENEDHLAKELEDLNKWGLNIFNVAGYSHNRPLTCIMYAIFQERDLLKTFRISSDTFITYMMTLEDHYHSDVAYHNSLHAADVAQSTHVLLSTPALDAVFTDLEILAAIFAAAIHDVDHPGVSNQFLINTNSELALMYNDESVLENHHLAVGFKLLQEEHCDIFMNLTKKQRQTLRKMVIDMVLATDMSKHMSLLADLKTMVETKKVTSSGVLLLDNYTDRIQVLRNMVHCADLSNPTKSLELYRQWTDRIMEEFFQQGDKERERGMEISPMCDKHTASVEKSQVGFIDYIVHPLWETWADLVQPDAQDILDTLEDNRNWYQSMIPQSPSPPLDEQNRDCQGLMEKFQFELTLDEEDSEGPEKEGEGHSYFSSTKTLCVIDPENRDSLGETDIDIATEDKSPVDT
How it was run: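 The readout is membrane depolarisation from a cAMP-sensing CNG channel, detected with a potential dye at ex 535/em 590. Cells were HEK293-derived (endogenous PDE-IV) at 1000 cells/well, titrated up to 22.9 uM final.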

[8] = molecular target: Guanine nucleotide-binding protein G(i) subunit alpha-1 (Homo sapiens) (UniProt P63096); assay: qHTS Assay for Inhibitors of RGS12 GoLoco Motif Activity (Green Fluorophore) (AID 879);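 note: 0% = labeled peptide with Gαi1 and full inhibition = labeled peptide alone without protein; negative values mean loss of peptide binding seen as reduced polarization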
Guanine nucleotide-binding protein G(i) subunit alpha-1 (Homo sapiens), sequence (P63096 whole entry, looked up): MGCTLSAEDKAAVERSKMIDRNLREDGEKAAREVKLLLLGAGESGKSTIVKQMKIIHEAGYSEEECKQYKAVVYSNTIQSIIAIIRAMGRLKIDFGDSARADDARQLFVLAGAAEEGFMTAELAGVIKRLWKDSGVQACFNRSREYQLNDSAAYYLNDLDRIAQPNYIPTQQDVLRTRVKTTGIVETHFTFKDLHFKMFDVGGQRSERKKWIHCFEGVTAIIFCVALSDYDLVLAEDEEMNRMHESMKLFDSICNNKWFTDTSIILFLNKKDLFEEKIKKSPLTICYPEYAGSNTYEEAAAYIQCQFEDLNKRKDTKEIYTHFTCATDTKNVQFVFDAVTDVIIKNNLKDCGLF
How it was run: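 A drop in FITC polarization marked displacement of the FITC-tagged RGS12 GoLoco peptide (10 nM) from Gαi1 (50 nM). Compounds were incubated 10 min at room temperature in Tris pH 7.5 buffer containing 150 mM NaCl, 0.1 mM GDP and 0.05% NP40; unlabeled peptide titration served as control.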

[9] = molecular target: Cytochrome P450 3A4 (Homo sapiens) (UniProt P08684); assay: qHTS Assay for Activators of Cytochrome P450 3A4 (AID 885); note: nearly all actives have a fitted effect of over 65% in size
Cytochrome P450 3A4 (Homo sapiens), sequence (P08684 whole entry, looked up): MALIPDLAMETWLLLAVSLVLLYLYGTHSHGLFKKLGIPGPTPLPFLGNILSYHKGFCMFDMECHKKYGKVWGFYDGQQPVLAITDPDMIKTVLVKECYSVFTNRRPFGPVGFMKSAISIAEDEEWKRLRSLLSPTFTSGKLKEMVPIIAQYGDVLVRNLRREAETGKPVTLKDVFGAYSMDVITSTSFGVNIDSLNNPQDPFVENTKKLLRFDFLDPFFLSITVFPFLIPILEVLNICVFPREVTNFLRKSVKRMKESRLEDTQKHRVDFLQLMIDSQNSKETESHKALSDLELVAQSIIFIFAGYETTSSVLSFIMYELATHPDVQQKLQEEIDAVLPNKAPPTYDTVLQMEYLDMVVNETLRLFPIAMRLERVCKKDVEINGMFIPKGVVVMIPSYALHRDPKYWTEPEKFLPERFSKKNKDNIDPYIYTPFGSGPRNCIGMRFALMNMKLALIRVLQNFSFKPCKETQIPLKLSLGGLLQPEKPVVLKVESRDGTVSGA
How it was run: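 Activators are scored by enhanced luminescence from CYP3A4 conversion of luciferin-PPXE (25uM, equal to KM) to luciferin, after 60 min at RT with an NADPH-regenerating system.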

[10] = qHTS Assay for Identification of Small Molecule Antagonists for NFkB Signaling Pathway (AID 895; active = well fitted inhibition curve with a large enough effect in the signal ratio, with a control signal flat, not every such curve was filed as active; the % refers to the signal ratio; note: % is set by controls: 0 for no effect and ±100 for the full control effect)
How it was run: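 Beta-lactamase reporter read-out (460 and 530 nm emission ratio, 405 nm excitation, 2 hrs substrate loading RT) after 5 hr stimulation with 10 pM TNF alpha in compound-treated NFkB-bla ME-180 cells in low-serum medium.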

[11] = molecular target: Muscarinic acetylcholine receptor M1 (Rattus norvegicus) (UniProt P08482); assay: qHTS Assay for Antagonists of Acetylcholine Muscarinic M1 Receptor: Measurement of IP-One Response (AID 944); note: nearly all actives have a fitted effect of over 75% in size
Muscarinic acetylcholine receptor M1 (Rattus norvegicus), sequence (P08482 whole entry, looked up): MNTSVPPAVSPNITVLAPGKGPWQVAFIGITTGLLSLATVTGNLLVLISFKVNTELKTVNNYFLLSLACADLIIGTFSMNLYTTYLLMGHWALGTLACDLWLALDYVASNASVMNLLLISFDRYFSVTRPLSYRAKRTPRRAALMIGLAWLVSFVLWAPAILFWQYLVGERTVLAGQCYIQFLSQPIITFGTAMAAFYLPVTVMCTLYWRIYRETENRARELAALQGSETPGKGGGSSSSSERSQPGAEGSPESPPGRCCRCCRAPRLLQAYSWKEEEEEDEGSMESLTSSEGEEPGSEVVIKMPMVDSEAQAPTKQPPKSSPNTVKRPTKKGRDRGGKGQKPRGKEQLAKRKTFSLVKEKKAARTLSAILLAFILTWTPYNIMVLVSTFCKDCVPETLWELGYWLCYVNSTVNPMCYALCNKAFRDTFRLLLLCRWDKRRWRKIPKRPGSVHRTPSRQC
How it was run: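 Antagonist mode with rat M1 receptor transfected into CHO cells. Compound is added first for 10 min, carbachol at its EC80 follows for 30 min, and lysis reagents then allow TR-FRET detection of accumulated IP1.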

[12] = molecular target: Pyruvate kinase (Leishmania mexicana) (UniProt Q27686); assay: qHTS Validation Assay for Inhibitors of Leishmania Mexicana Pyruvate Kinase (AID 945);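 note: 0% = DMSO only neutral control wells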
Pyruvate kinase (Leishmania mexicana), sequence (Q27686 2-499 E452W): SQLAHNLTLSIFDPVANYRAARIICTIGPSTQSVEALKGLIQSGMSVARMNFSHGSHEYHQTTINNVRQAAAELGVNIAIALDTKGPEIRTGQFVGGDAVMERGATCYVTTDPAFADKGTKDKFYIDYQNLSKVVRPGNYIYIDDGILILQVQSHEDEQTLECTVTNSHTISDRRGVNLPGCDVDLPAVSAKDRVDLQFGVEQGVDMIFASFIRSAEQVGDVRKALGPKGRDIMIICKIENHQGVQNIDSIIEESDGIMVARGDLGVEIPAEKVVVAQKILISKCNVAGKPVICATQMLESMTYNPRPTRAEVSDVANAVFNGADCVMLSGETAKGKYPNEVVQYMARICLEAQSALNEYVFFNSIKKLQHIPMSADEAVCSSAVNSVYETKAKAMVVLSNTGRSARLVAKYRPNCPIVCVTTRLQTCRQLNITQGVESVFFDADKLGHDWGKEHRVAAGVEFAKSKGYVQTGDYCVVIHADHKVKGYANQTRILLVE
How it was run: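 Pyruvate kinase activity of E451W LmPYK (0.2 nM) was followed as ATP output after 1 h at room temperature with 0.5 mM PEP and 0.1 mM ADP, detected by PKLight luminescence.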

[13] = molecular target: Pyruvate kinase PKM (Homo sapiens) (UniProt P14618); assay: qHTS Assay for Activators of Human Muscle Pyruvate Kinase (AID 954; active = well fitted curve in the direction sought with a large enough effect, not every such curve was filed as active;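 note: 0% = uninhibited enzyme and -100% = no enzyme or full thiadiazolimine inhibition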)
How it was run: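 PKM2, human, >95% pure, 0.1 nM; PEP 0.5 mM (Km), ADP 0.1 mM; 50 mM imidazole pH 7.2, 50 mM KCl, 0.01% Tween 20, 0.05% BSA; 1 h RT; luciferase luminescence readout.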

[14] = molecular target: Alpha-galactosidase A (Homo sapiens) (UniProt P06280); assay: Counterscreen for Glucocerebrosidase Inhibitors: qHTS Assay for Human alpha-Galactosidase at pH 4.5 (AID 992); note: 0% is about no effect
Alpha-galactosidase A (Homo sapiens), sequence (P06280 whole entry, looked up): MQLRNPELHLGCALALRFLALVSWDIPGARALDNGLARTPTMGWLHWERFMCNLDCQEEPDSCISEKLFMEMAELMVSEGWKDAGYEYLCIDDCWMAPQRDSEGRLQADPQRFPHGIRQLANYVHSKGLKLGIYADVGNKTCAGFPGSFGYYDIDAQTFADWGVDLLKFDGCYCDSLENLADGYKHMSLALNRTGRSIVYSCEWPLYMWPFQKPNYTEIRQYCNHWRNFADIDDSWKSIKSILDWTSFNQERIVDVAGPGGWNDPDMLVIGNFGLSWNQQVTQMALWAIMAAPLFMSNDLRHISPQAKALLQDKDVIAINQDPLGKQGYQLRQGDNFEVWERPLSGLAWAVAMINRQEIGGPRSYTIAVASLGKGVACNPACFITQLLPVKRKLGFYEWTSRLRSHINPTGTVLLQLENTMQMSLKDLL
How it was run: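 Fluorogenic 4-MU alpha-D-galactoside (80 uM) hydrolysis, 2 nM enzyme, pH 4.5 citrate buffer + 0.005% Tween-20; 20 min RT; NaOH/glycine pH 10 stop; Ex365/Em440. Compounds titrated 0.7 nM–77 uM; Hill-equation AC50.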

[15] = molecular target: alpha-glucosidase (Oryza sativa, rice) (UniProt Q653V4); assay: Counterscreen for Glucocerebrosidase Inhibitors: qHTS Assay for Rice alpha-Glucosidase at pH 5.0 (AID 997);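 note: 0% = full activity with enzyme and -100% = basal without enzyme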
How it was run: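 Endpoint fluorogenic assay at pH 5.0: compounds (0.7 nM to 77 uM) titrated against 4 nM rice enzyme and 400 uM 4-MU-alpha-glucoside for 20 min at room temperature; NaOH/glycine stop, read ex 365/em 440 nm, Hill-fitted AC50.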

[16] = Validation of Assay for Modulators of Lamin A Splicing (AID 1459; active = well fitted curve in the direction sought with a large enough effect in the signal ratio; the % refers to the signal ratio;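 note: cells exposed to compound for two days before reading; 0% is about no effect; ratio rise marks activators and ratio drop marks inhibitors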)
How it was run: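 Splicing correction read as GFP (500-530 nm) over DsRed2 (575-640 nm) object intensity after 48 h compound exposure of reporter HeLa S3 clones (600 cells/well, 2% FBS medium); ancitabine and cycloheximide titrations, 0.5% DMSO as vehicle.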

[17] = molecular target: DNA repair nuclease/redox regulator APEX1 (Homo sapiens) (UniProt P27695); assay: qHTS Validation Assay for Inhibitors of the Human Apurinic/apyrimidinic Endonuclease 1 (APE1) (AID 1705)
DNA repair nuclease/redox regulator APEX1 (Homo sapiens), sequence (P27695 whole entry, looked up): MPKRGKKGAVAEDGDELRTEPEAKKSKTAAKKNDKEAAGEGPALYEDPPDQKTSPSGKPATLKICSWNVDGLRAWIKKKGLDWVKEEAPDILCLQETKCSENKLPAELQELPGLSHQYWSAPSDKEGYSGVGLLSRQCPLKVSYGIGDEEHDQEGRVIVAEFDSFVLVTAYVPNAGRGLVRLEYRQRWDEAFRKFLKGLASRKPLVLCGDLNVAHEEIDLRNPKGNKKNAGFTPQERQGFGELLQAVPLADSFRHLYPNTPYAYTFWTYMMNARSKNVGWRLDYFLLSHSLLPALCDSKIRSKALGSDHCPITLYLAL
How it was run: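 Activity read as rising fluorescence (598 nm emission, 525 nm excitation) from incision of a TAMRA/BHQ-2 duplex carrying a THF abasic site (50 nM). Compound and enzyme sat 15 min at RT before substrate start; signal change between first and third 60-s reads.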

[18] = Counterscreen for APE1 Inhibitors: Fluorescent Dye Displacement Validation Assay (AID 1707);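 note: plate controls were ThO with dsDNA and no compound for no effect and ThO without dsDNA for full effect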
How it was run: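 Endpoint fluorescence read at 480 nm excitation / 540 nm emission; DNA-binding compounds lower signal by displacing 250 nM Thiazole Orange from 50 nM dsDNA containing a tetrahydrofuran abasic site, Tris-HCl pH7.5 buffer with NaCl and MgCl2.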

[19] = molecular target: Endonuclease 4 (Escherichia coli (strain K12)) (UniProt P0A6C1); assay: Counterscreen for APE1 Inhibitors: qHTS Validation Assay for Inhibitors of Endonuclease IV (AID 1708); note: % is set by controls: 0 for no effect and ±100 for the full control effect
How it was run: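 Incision of a double-stranded 50 nM TAMRA/BHQ-2 abasic substrate was followed kinetically (525/598 nm, reads every 60 s) after 15 min enzyme–compound preincubation with 2 nM EndoIV in pH 7.5 Tris buffer with MgCl2, DTT and Tween-20; concentration-response format.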

[20] = qHTS for differential inhibitors of proliferation of Plasmodium falciparum line GB4 (AID 1816); settings: Potency: Plasmodium falciparum GB4 proliferation inhibition;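 note: parasite growth measured after 72 h incubation; 0% = vehicle DMSO and -100% = reference inhibitor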
[21] = qHTS for differential inhibitors of proliferation of Plasmodium falciparum line 3D7 (AID 1876);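 note: parasite growth measured after three days of culture; 0% = vehicle wells and -100% = reference inhibitor wells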
[22] = qHTS for differential inhibitors of proliferation of Plasmodium falciparum line D10 (AID 1877);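 note: parasites grown with compound for 72 h before DNA staining; plate controls were vehicle wells for no effect and reference inhibitor wells for full effect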
[23] = qHTS for differential inhibitors of proliferation of Plasmodium falciparum line Dd2 (AID 1882); settings: Potency: Plasmodium falciparum Dd2 proliferation inhibition;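 note: plate controls were DMSO vehicle for no effect and 0.29 µM artemisinin for full effect; nearly all actives have a fitted effect of over 65% in size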
How it was run: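 SYBR Green DNA fluorescence (ex 485, em 535 nm) after overnight lysis quantifies parasite growth; compound exposure lasted 72 h at 37 C on infected red cells at 2.5% hematocrit, 0.3% parasitemia (final). Artemisinin 0.29 uM and vehicle wells define normalization.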

[24] = qHTS for differential inhibitors of proliferation of Plasmodium falciparum line HB3 (AID 1886); settings: Potency: Plasmodium falciparum HB3 proliferation inhibition;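 note: parasites grown with compound for 72 h before SYBR Green readout; plate controls were vehicle for no effect and reference inhibitor for full effect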
[25] = molecular target: ATP-dependent DNA helicase Q1 (Homo sapiens) (UniProt P46063); assay: qHTS Validation Assay for Inhibitors of RecQ-Like Dna Helicase 1 (RECQ1) (AID 2353);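 note: plate controls were DMSO vehicle for no effect and enzyme-free control for full effect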
How it was run: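 RECQ1T1 50 nM; forked duplex (20 bp + 30-nt ss tails) 200 nM, ATP 2 mM final; pH 8.0, 2 mM MgCl2, 2.5 ug/ml poly(dI-dC); 15 min compound preincubation; discontinuous kinetic read over 2 h at RT.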

[26] = Validation screen for small molecules that induce DNA re-replication in MCF 10A normal breast cells (AID 463097); note: 0% is about no effect; nearly all actives have a fitted effect of over 60% in size
How it was run: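 Read-out is Hoechst total nuclear intensity by fluorescence scanning imager, flagging increased high-DNA-content nuclei. Compounds were incubated with MCF 10A cells for 48 hr (37 C, 5% CO2) before 40 min staining.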

[27] = Quantitative high throughput screen for delayed death inhibitors of the malarial parasite plastid, 48 hour incubation (AID 488752); note: % is set by controls: 0 for no effect and ±100 for the full control effect; nearly all actives have a fitted effect of over 65% in size
How it was run: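 First, compound was pinned into RPMI 1640 medium containing 0.5% Albumax. Next, reporter-parasite-infected erythrocytes were added to 2% hematocrit and 0.1% parasitemia. After 48 h at 37 C under 5% CO2, luciferase detection reagent was added and luminescence read.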

[28] = molecular target: M-phase phosphoprotein 8 (Homo sapiens) (UniProt Q99549); assay: qHTS Validation Assay for Inhibitors for MPP8 Chromodomain Interactions with Methylated Histone Tails (AID 488949);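 note: AlphaScreen signal from MPP8 chromodomain bound to biotinylated H3K9me3 peptide; top concentration of the series differs between compounds; % is set by controls: 0 for no effect and ±100 for the full control effect; nearly all actives have a fitted effect of over 55% in size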
How it was run: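 AlphaScreen proximity signal from streptavidin donor and Ni-chelate acceptor beads (10 ug/mL each) reported binding of MPP8 to trimethyl-K9 H3(1-18) peptide, both at 50 nM. The complex formed 30 min before a 30 min compound exposure at room temperature, in PBS pH 7.4.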

[29] = molecular target: Thyrotropin-releasing hormone receptor (Homo sapiens) (UniProt P34981); assay: qHTS for Small Molecule Agonists and Allosteric Enhancers of Human TRH Receptor: Validation Screen for Agonists (AID 493127;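 active = calcium activation more than 3 SD above the typical response in the agonist read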;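 note: intracellular calcium rise by fluo-8 fluorescence before TRH EC20 addition; 0% is about no effect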); settings: TRH receptor agonist cell assay; at 2 µM; stronger effect = higher value
How it was run: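 Compounds are added by online pintool to dye-loaded TRHR cells while fluorescence is recorded every second. A rise in calcium signal during the agonist read marks activation; a later 10 nM TRH addition (EC20) serves the separate enhancer mode.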

[30] = molecular target: Galactokinase (Homo sapiens) (UniProt P51570); assay: qHTS Validation Assay for Inhibitors of Human Galactokinase (GALK) (AID 493189); note: 0% is about no effect
Galactokinase (Homo sapiens), sequence (P51570 whole entry, looked up): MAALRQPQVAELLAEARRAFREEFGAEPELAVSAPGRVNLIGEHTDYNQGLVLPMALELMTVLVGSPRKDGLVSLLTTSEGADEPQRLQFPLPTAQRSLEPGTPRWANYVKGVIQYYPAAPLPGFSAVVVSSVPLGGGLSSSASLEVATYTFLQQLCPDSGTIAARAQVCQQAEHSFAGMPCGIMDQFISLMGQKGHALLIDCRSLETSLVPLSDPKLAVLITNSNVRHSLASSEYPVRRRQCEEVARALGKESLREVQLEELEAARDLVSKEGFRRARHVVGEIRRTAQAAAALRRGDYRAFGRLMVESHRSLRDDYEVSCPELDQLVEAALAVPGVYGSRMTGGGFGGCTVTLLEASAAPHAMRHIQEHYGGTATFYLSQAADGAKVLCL
How it was run: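 Inhibition was measured as remaining ATP, detected by luciferase luminescence after a 1 h room-temperature reaction. Final conditions: 5 nM GALK, 100 uM galactose, 35 uM ATP, pH 8.0 HEPES buffer.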

[31] = Validation screen for small molecules that induce DNA re-replication in SW480 colon adenocarcinoma cells (AID 504364); note: 0% is about no effect
How it was run: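 Image-based qHTS: compounds were incubated with SW480 cells for 48 hr, nuclei stained with Hoechst, and per-nucleus fluorescence intensity scanned to flag cells with excess DNA content.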

CCn1c(=O)c2[nH]c(-c3ccccc3)nc2n(CC)c1=O
inactive: activity change, negative = inhibition [1] -2.19% [at 38 µM] | activity change, negative = inhibition [3] 15.8% [at 38 µM] | activity, negative = inhibition [4] 6.25% [at 38 µM] | Potency [5] > 46 µM | Potency [6] > 46 µM | outcome [8] | Potency [9] | Potency [10] | Potency [11] | Potency [12] | outcome [13] | outcome [14] | outcome [15] | outcome [16] | Potency [17] | Potency [18] | outcome [19] | Potency [20] | Potency [21] | Potency [22] | Potency [23] | Potency [24] | Potency [25] | outcome [26] | Potency [27] | Potency [28] | activation [29] 0.688% | outcome [30] | outcome [31]
active: Potency [2] 1 µM | Potency [7] 2 µM
